# Assay results published in PubChem BioAssay (NCATS).
# Unmarked numbers belong to inactive results. Inconclusive results are not listed. Where a call stands in place of a potency, no number is given. Activity calls are given as the source filed them. Unless noted, calls come from the whole dose curve; as a rule, active = well fitted curve in the direction sought with a large enough effect; inconclusive = small, poorly fitted or top-dose-only effect, or another doubt; inactive = no such curve, though single readings can be large; an effect the other way counts as inactive or inconclusive.
# How the values were obtained:
# [1] = P-glycoprotein substrates identified in KB-8-5-11 adenocarcinoma cell line, qHTS therapeutic library screen (AID 1346987); note: nearly all actives have a fitted effect of over 65% in size; for activity change, negative = cytotoxicity: series mostly up to about 44 µM
# Procedure, shortened: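 Compounds are pinned in dose-response onto KB-8-5-11 cells (500 cells/well, colchicine-free medium) and left 72 h at 37 degree C. CellTiter-Glo luminescence then yields AC50 values.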
# Furin (Homo sapiens) = Furin (Homo sapiens) (UniProt P09958); assay: Furin counterscreen qHTS for Zika virus inhibitors (AID 1347149); note: nearly all actives have a fitted effect of over 70% in size; note: potency is the fitted concentration of half-maximal effect
# Sequence of Furin (Homo sapiens) (P09958 whole entry, looked up): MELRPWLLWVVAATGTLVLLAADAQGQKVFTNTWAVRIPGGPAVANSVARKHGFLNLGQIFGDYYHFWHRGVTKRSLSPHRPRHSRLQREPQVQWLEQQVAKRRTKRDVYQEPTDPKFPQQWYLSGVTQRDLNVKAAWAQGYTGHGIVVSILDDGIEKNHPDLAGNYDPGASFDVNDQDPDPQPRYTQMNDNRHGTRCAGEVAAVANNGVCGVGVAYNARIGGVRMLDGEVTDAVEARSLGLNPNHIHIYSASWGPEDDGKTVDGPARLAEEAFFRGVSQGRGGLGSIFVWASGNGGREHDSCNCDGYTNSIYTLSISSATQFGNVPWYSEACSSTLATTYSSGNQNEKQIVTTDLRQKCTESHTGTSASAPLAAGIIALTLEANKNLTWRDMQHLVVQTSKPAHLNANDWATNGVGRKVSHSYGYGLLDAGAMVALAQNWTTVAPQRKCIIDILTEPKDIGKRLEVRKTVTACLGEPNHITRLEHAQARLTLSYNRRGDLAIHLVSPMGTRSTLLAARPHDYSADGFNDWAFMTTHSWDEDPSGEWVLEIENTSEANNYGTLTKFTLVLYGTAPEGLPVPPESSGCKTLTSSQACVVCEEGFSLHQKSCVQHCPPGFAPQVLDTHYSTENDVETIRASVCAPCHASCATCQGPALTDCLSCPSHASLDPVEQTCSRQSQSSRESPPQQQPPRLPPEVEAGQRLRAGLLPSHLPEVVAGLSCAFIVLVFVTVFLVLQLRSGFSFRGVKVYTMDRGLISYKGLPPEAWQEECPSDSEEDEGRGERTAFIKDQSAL
# Procedure, shortened: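 Counterscreen measures cleavage of 2 microM BOC-RVRR-AMC, below its ~15 microM Km, by 5 nM full-length human furin at pH 7.0 after a 15-min compound preincubation. Inhibition derives from the 15-min fluorescence increase at 37C.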
# [2] = target: Peroxisome proliferator-activated receptor alpha (Homo sapiens) (UniProt Q07869); assay: qHTS assay for small molecule agonists of the peroxisome proliferator-activated receptor alpha (PPARalpha) signaling pathway (AID 651778); conditions: PathHunter PPARalpha complementation, chemiluminescence, 6 h; stronger effect = higher value
# Sequence of Peroxisome proliferator-activated receptor alpha (Homo sapiens) (Q07869 whole entry, looked up): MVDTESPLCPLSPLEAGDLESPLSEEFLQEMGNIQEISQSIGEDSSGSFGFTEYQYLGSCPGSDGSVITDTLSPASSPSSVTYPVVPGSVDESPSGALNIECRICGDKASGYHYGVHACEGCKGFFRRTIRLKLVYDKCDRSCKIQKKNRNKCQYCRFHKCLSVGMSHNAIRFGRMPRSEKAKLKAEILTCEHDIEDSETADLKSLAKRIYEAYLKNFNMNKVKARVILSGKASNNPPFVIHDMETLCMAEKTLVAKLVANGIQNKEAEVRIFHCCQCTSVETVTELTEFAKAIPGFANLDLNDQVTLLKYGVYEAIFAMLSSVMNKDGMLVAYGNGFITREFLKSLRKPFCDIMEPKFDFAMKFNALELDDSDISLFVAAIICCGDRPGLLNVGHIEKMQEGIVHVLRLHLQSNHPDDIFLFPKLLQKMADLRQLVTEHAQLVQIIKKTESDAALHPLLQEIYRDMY
# Procedure, shortened: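 Cells plated at 2,000/well and held overnight at 37 C, 5% CO2, then compound added by pin tool for 6 hr; after PathHunter detection reagent and 60 min at room temperature, chemiluminescence from enzyme complementation was read.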
# [3] = target: Nuclear receptor ROR-gamma (Homo sapiens) (UniProt P51449); assay: qHTS assay for small molecule antagonists of the retinoid-related orphan receptor gamma (ROR-gamma) signaling pathway (AID 651802);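 note: CHO cells with doxycycline-induced ROR-gamma expression; luciferase reporter luminescence driven by ROR response element; series mostly up to about 92 µM; nearly all actives have a fitted effect of over 60% in size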
# Sequence of Nuclear receptor ROR-gamma (Homo sapiens) (P51449 whole entry, looked up): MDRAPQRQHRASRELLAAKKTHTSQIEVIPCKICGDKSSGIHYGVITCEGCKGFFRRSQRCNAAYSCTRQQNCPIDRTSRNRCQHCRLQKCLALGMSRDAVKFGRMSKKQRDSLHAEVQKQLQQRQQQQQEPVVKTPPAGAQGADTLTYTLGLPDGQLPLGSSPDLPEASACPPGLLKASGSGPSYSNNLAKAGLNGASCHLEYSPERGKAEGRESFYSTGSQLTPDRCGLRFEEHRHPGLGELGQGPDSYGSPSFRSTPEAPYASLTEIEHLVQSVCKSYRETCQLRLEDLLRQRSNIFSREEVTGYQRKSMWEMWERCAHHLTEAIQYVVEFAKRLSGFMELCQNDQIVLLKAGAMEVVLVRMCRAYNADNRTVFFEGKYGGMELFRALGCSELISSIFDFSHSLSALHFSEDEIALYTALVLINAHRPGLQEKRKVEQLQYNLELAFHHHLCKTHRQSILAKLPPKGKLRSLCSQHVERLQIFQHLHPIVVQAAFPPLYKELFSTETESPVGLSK
# Procedure, shortened: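 Luminescence (One-Glo, 30 min RT) measured 16 h after compound addition and doxycycline induction at 37C. Reporter: RORE-luciferase under TET-inducible ROR-gamma in CHO cells.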
# [4] = qHTS assay for small molecule agonists of the antioxidant response element (ARE) signaling pathway measured by Nrf2-dependant transcriptional activity (AID 720636; active = well fitted curve in the direction sought with a large enough effect in the repeat runs; an effect the other way counts as inactive or inconclusive)
# Procedure, shortened: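 ARE-luc HepG2 cells carrying an Nrf2-responsive luciferase reporter were plated in medium with 1% dialyzed FBS, left 6 hr at 37 C to attach, then exposed to compound for 16 hr. Luciferase luminescence was read after ONE-Glo addition.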
# [5] = qHTS assay for small molecule antagonists of the retinoid-related orphan receptor gamma (ROR-gamma) signaling pathway - cell viability counter screen (AID 720652; active = well fitted curve in the direction sought with a large enough effect in the repeat runs; an effect the other way counts as inactive or inconclusive;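 note: CHO reporter cells with doxycycline-induced ROR-gamma expression; series mostly up to about 92 µM; compound exposure lasted 16 hr before ATP read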)
# Procedure, shortened: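 Cytotoxicity counter screen: intracellular ATP (CellTiter-Glo luminescence) measured in the doxycycline-induced CHO RORE-luciferase reporter line after 16 hr compound exposure at 37 C, 5% CO2.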
# [6] = qHTS assay for small molecule agonists of the antioxidant response element (ARE) signaling pathway measured by Nrf2-dependant transcriptional activity - cell viability counter screen (AID 720653; active = well fitted curve in the direction sought with a large enough effect in the repeat runs; an effect the other way counts as inactive or inconclusive); conditions: ARE-bla HepG2 viability, CellTiter-Glo ATP luminescence, 16 h; stronger effect = lower value
# Procedure, shortened: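 ARE-bla HepG2 cells (2,000/well) rested 5 hrs at 37C/5% CO2, then exposed to compounds in DMSO for 16 hrs. Viability was read in the same wells as intracellular ATP by luminescence, 30 min at room temperature after reagent addition.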
# [7] = qHTS assay for cell viability of HEK293 cells (AID 743288); conditions: ATP luminescence (CellTiter-Glo), 18 h, stronger effect = lower value; note: nearly all actives have a fitted effect of over 50% in size
# Procedure, shortened: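 HEK293, 18 h, 37 C, ATP luminescence. Cells at 2,000/well were allowed at least 5 h to settle before dosing; CellTiter-Glo developed 30 min at RT.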
# [8] = qHTS assay for cell viability of the p53RE-bla HCT-116 cell line (AID 743292); note: nearly all actives have a fitted effect of over 55% in size
# Procedure, shortened: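 CellSensor p53RE-bla HCT-116 cells, 4,000/well, preincubated 5 h at 37 C, then exposed to compounds in DMSO for 16 h at 37 C. Viability read as CellTiter-Glo luminescence (intracellular ATP) after 30 min at room temperature.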
compound,measurement,setting,value
CC(C)Oc1ccc(-c2nc(-c3cccc4c3CCC4NCCC(=O)O)no2)cc1C#N (configuration not stated),Potency,[1],inactive
COc1cc(C)c(C(=O)OC2C(C)OC(OC3CCC(C)C4C3C=C(C)C3/C(C)=C\CC/C(C)=C/C5(C)C=C(C(=O)O)C(C)CC56OC(=O)/C(=C(\O)C34C)C6=O)C(O)C2O)c(OC)c1 (configuration not stated),"activity change, negative = cytotoxicity",[1],8.21% [at 9.29 µM]
CC(=O)O[C@@H]1C(=O)C(C)=C(CCC(C)CC(=O)O)[C@@]2(C)CCCC(C)(C)C12 (some centres not stated),Potency,[1],inactive
CC(=O)Nc1cccc2c1c(Sc1ccc(Cl)cc1)c(C)n2CC(=O)O,Potency,[1],inactive
C=C1C2CCC3C(CCC4[C@@]3(C)CCC[C@@]4(C)C(=O)O)(C2)[C@@H]1OC(=O)/C(C)=C\C (some centres not stated),Potency,[1],inactive
same,Potency,Furin (Homo sapiens),inactive
O=C(O)CC1CCC(c2ccc(-c3ccc(Nc4ccc(C(F)(F)F)nc4)cn3)cc2)CC1 (configuration not stated),Potency,Furin (Homo sapiens),78.4 µM (active)
CCOc1ccc(-c2nn3ncccc3c2-c2ccc(S(C)(=O)=O)cc2)cc1,Potency,[1],inactive
COc1cc(O)c(C(=O)O)c(CCc2ccccc2)c1,Potency,[1],inactive
COc1cc2c(c(O)c1OC/C=C(\C)CC/C=C(/C)CCC=C(C)C)CN(C(CCC(=O)O)C(=O)O)C2=O (configuration not stated),Potency,[1],inactive
same,Potency,Furin (Homo sapiens),inactive
Cc1c(Cc2ccc3ccccc3n2)c2cc(F)ccc2n1CC(=O)O,Potency,[1],inactive
COc1cc(Nc2ccc([N+](=O)[O-])cc2C(=O)O)cc2ccccc12,Potency,[1],inactive
same,Potency,Furin (Homo sapiens),inactive
C=CC1(C)C=C2CC[C@H]3[C@@](C)(C(=O)O)CCC[C@]3(C)C2CC1 (some centres not stated),Potency,[1],inactive
same,Potency,Furin (Homo sapiens),inactive
OC[C@H]1O[C@@H](Oc2cc(O)cc(-c3cc4ccc(O[C@@H]5O[C@H](CO)[C@@H](O)[C@H](O)[C@H]5O)cc4o3)c2)[C@H](O)[C@@H](O)[C@@H]1O,Potency,[1],inactive
O=C(OC[C@H]1O[C@@H](Oc2ccccc2CO)[C@H](O)[C@@H](O)[C@@H]1O)c1ccccc1,Potency,[1],inactive
Cc1ccc2[nH]c(=O)c(C3=NN(C(=O)CCC(=O)O)C(c4ccc(Br)cc4)C3)c(-c3ccccc3)c2c1 (configuration not stated),Potency,[1],inactive
same,Potency,Furin (Homo sapiens),69.8 µM (active)
CC1C2=CC(=O)OC2(O)CC2C1C(O)CC1C(C)(CO)CCCC21C (configuration not stated),Potency,[1],inactive
OCC1OC(Oc2cc(O)cc(/C=C/c3ccc(OC4OC(CO)C(O)C(O)C4O)cc3O)c2)C(O)C(O)C1O (configuration not stated),Potency,[1],inactive
COC(=O)C[C@H]1C(C)(C)[C@H](OC(=O)C(C)C)C2CC3=C4CC(=O)O[C@@H](c5ccoc5)[C@]4(C)CCC3[C@@]1(C)C2=O (some centres not stated),Potency,[1],inactive
COc1cc(/C=C/c2ccccc2)c(C(=O)O)c(O)c1CC=C(C)C,Potency,[1],inactive
same,Potency,Furin (Homo sapiens),19.3 µM (active)
C=C1C[C@]23C[C@@]1(O)CC[C@H]2[C@@]12C=C[C@H](O)[C@@](C)(C(=O)O1)[C@H]2[C@@H]3C(=O)O,max response,[2],-2.22%
same,outcome,[3],inactive
same,outcome,[4],inactive
same,outcome,[5],inactive
same,max response,[6],2.88%
same,max response,[7],3.04%
same,outcome,[8],inactive
same,Potency,[1],inactive
C/C=C(/C)C(=O)OC1C2OC2C2(CO2)C2C3OC(=O)C(C)C3CCC12C (configuration not stated),Potency,[1],inactive
COc1ccc([C@H]2OC[C@H]3[C@@H]2CO[C@@H]3c2ccc(O[C@@H]3O[C@H](CO)C(O)[C@H](O)[C@H]3O)c(OC)c2)cc1OC (some centres not stated),Potency,[1],inactive
C/C=C/C=C/C=C/C(=O)O[C@@H]1[C@@H](OC)C2=C(C(=O)N(C(CCC(=O)O)C(=O)O)C2)[C@@]2(C)CCCC(C)(C)[C@H]12 (some centres not stated),Potency,[1],inactive
same,Potency,Furin (Homo sapiens),inactive
